# Only some compounds are listed: those with a hit (about 0.78% of all), similar ones and a draw of the others.
# SARS 3CLpro inh-1: SARS-CoV 3CLpro protease inhibitors, primary screen, biochemical, quenched FRET; Replicase polyprotein 1ab (Severe acute respiratory syndrome coronavirus), P0C6X7; recombinant SARS-CoV 3CLpro, quenched FRET peptide cleavage; inhibition, % at 6 µM; 290,000 compounds, 0.14% hits; AID 1706, 2009; in the data active = inhibition above about 12%
# BJeLR lethal: MLPCN primary cell-based screen for lethality selective to Ras in HRASV12 cells | BJeLR (HRASV12) viability, CellTiter-Glo ATP luminescence, 48 h | 300,000 compounds, 0.17% hits | inhibition, % (no concentration beside the values); in the data active = inhibition above about 50%
# PriA SSB inh: inhibitors of Klebsiella pneumoniae PriA binding to SSB C-terminal tail, primary screen, biochemical, AlphaScreen | PriA–SSB C-terminal tail interaction (Klebsiella pneumoniae) | AID 1272365, 2023 | 430,000 compounds, 0.6% hits | inhibition, % at 33 µM | AlphaScreen SSBct-PriA binding, biotinylated peptide; in the data active = inhibition mostly above about 37%, no sharp cut-off; inactive = mostly below about 20%;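 also: plate controls were negative control peptide for no effect and reference peptide for full effect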
# SARS 3CLpro inh-2: confirmation of SARS coronavirus 3C-like protease inhibitors, retest, confirmation, biochemical. shares compounds with SARS 3CLpro inh-1. QFRET protease activity assay, 3CLpro. inhibition, % at 6 µM. 380 compounds, 36% hits; in the data active = inhibition above about 13%
# * = called active by the depositor; x = not tested or not shown.
SMILES,SARS 3CLpro inh-1,BJeLR lethal,PriA SSB inh,others
CCC(C)n1c(=O)c2ccccc2n(Cc2nc(-c3ccc(C(F)(F)F)cc3)no2)c1=O (stereo unspecified),x,x,-6,
O=C(O)c1[nH]c2ccccc2c1C(c1cc(Br)ccc1O)c1c(C(=O)O)[nH]c2ccccc12,14*,3,5,SARS 3CLpro inh-2=15*
COC(=O)c1ccc(C(=O)Nc2cc(-c3ccccc3)sc2C(=O)OC)cc1,x,x,-16,
Cc1cccc(-n2nc(C)c3c(C(=O)O)cc(-c4cccs4)nc32)c1,13*,0,-15,SARS 3CLpro inh-2=8
COc1ccc(NC(C)=CC(=O)c2ccccc2)cc1,x,x,-5,
CS(=O)(=O)N1CCN(c2ccc(-c3ccco3)nn2)CC1,x,x,-8,
O=C(/C=C/c1cccs1)Nc1cccc(NC(=O)/C=C/c2cccs2)n1,3,-14,-1,
COc1ccccc1/C=C1\SC(=S)N(CCC(=O)NNC(=O)c2ccccc2OC)C1=O,14*,-5,-9,SARS 3CLpro inh-2=0
Cc1ccc(O[C@H]2CCN(S(=O)(=O)c3c(C)noc3C)C2)nn1,x,x,-9,
COc1ccc(S(=O)(=O)c2c(O)c3ccc(C(=O)Nc4cccc(F)c4)cc3[nH]c2=O)cc1,13*,1,-13,SARS 3CLpro inh-2=5
COc1ccc(N2CCN(c3ncnc4scc(-c5ccc(C)cc5)c34)CC2)cc1,5,-9,19,
CCOCCCNC(=O)c1nnc2n(c1=O)CCN2c1ccc(C)cc1,x,x,-10,
Cc1nc(N2CCC(C)CC2)c2c(C)c(C(=O)Nc3ccc4c(c3)OCCO4)sc2n1,14*,-7,-19,SARS 3CLpro inh-2=3
CN(C)S(=O)(=O)c1cccc(NC(=O)CSc2cccc3cccnc23)c1,17*,2,65*,SARS 3CLpro inh-2=35*
CC(C)c1nc(-c2ccccn2)cs1,x,x,7,
Cc1ccn(-c2ccc(Nc3ccc(NC(=O)C4CCCCC4)cc3)nn2)n1,x,x,4,
CCOc1coc(C(=O)Nc2nc3ccc(C)cc3s2)cc1=O,x,x,-16,
Cc1nc(N2CCC(C)CC2)c2c(C)c(C(=O)Nc3ccc(C(F)(F)F)cc3)sc2n1,-4,-1,-9,
CCN(CC)c1ccc(CNc2ccc(Br)cn2)cc1,1,3,10,
O=C(NCCn1ccc(-c2cccs2)n1)C1COc2ccccc2O1 (stereo unspecified),x,x,-5,
CN(C)S(=O)(=O)c1ccc(SCC(=O)Nc2cccc(S(=O)(=O)N3CCCC3)c2)nc1,x,x,8,
O=C(Cn1cccc1)Nc1ccc(-c2csc(Nc3cccnc3)n2)cc1,x,x,7,
CCCCc1ccc(NS(=O)(=O)CC23CCC(CC2=O)C3(C)C)cc1 (stereo unspecified),x,x,-7,
O=C(CSc1c[nH]c2ccccc12)N1CCC(n2c(=O)[nH]c3ccccc3c2=O)CC1,x,x,5,
Cc1cc(Cl)ccc1OCC(=O)Nc1cccc(S(=O)(=O)NC2=NCCCCC2)c1,x,5,0,
SMILES,SARS 3CLpro inh-1,BJeLR lethal,PriA SSB inh,others
CC1(C)C2CC=C(/C=N/NC(=S)Nc3cccnc3)C1C2 (stereo unspecified),15*,0,x,SARS 3CLpro inh-2=39*
CCCOC(=O)c1c(-c2ccc(C)cc2C)csc1NC(=O)C1C2CCC(O2)C1C(=O)O (stereo unspecified),12*,-3,-3,SARS 3CLpro inh-2=1
COc1cc(NS(=O)(=O)c2ccc(NC(=S)NC(=O)c3ccc(F)cc3)cc2)nc(OC)n1,12*,-6,-2,SARS 3CLpro inh-2=6
COc1ccc(NC(=O)c2cn[nH]n2)cc1F,x,x,-5,
Cc1ccc(NC(=O)CC2SC(=NC(C)C)N(C(C)C)C2=O)cc1 (stereo unspecified),x,x,-12,
O=C(NN=Cc1ccco1)c1cnccn1,x,x,10,
NS(=O)(=O)c1ccc(NC(=O)c2cc(-c3cccs3)nc3ccccc23)cc1,3,63*,0,
COc1ccc(C(=O)CSc2nc3ccccc3nc2C)cc1,x,x,-11,
COc1cccc(-c2nnc3sc(-c4ccccn4)nn23)c1,-5,0,-20,
COc1ccc(S(=O)(=O)N2CCOC2CNC(=O)C(=O)NCCN(C)C)cc1 (stereo unspecified),13*,2,6,SARS 3CLpro inh-2=-3
N#Cc1nc(-c2ccc([N+](=O)[O-])cc2)oc1N1CCCCC1,2,8,8,
COc1cc(NC(=O)c2cc(Cl)nnc2Cl)cc(OC)c1OC,22*,11,3,SARS 3CLpro inh-2=6
Cc1ccc(NC(N)=Nc2nc(CSc3ccccn3)cc(=O)[nH]2)c(C)c1,x,x,-26,
Cn1cc(C(=O)NCCn2nc(-c3ccccn3)n(C)c2=O)nn1,x,x,-15,
Cc1snc(S(=O)(=O)/C(C#N)=N/Nc2cccc(C(F)(F)F)c2)c1C#N,15*,-3,x,SARS 3CLpro inh-2=2
CCCCCSc1cc(OC)c(CCN)cc1OC,-3,8,16,
O=C(c1cc(-c2ccco2)[nH]n1)N1CCc2nc3ccc(F)cn3c(=O)c2C1,x,x,-5,

# Bioassay records: PubChem, several laboratories
